# Test results: the supplement of paper PMC6555819
# Key:
# Test in all cases: PBM binding z-score (relative to random genomic background probes); higher = stronger binding; sequences stand for … in GC…GCGATTGACAGCGTAGAATGAAGG
# [1] = system: RARb homodimer (NR concentration 270 nM)
# In short: (§1)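 Binding buffer was PBS pH 7.4 with 2% milk, 0.02% Triton X-100, 1 mM DTT, 0.2 mg/mL BSA and 0.4 mg/ml salmon testes DNA. In it, ligand-free nuclear receptor dimers were incubated 1 h on custom Agilent 4×180K protein-binding microarrays carrying double-stranded probes. Antibodies against each partner (one per run) detected binding, and z-scores were calculated against random background probes after regression normalization of scanned fluorescence.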
# [2] = system: RARg:RXRa (NR concentration 270 nM, RXRa partner concentration 90 nM)
# In short: as §1
# [3] = system: RARg homodimer (NR concentration 270 nM)
# In short: as §1
# [4] = system: RXRa DBDmut IVT, anti-RXR (DBD mutation: RXRa K156A/R161A, NR concentration 90 nM)
# In short: as §1
# [5] = system: RXRa homodimer (NR concentration 180 nM)
# In short: as §1
# [6] = system: THRa:RXRa (NR concentration 90 nM, RXRa partner concentration 90 nM)
# In short: as §1
# [7] = system: THRa homodimer (NR concentration 90 nM)
# In short: as §1
# [8] = system: VDR:RXRa (NR concentration 270 nM, RXRa partner concentration 90 nM)
# In short: as §1
# [9] = system: VDR homodimer (NR concentration 270 nM)
# In short: as §1
Sequence,PBM binding z-score [1],PBM binding z-score [2],PBM binding z-score [3],PBM binding z-score [4],PBM binding z-score [5],PBM binding z-score [6],PBM binding z-score [7],PBM binding z-score [8],PBM binding z-score [9]
CGTCAAAGTTCAACTAAGGTAACATAAAGCACGC,4.23,5.98,6.47,4.9,5.01,5.25,1.77,4.72,3.89
GCAGACAGGGGAAACGCAGGTAACTCAGGGTGGC,-0.497,-0.368,-0.487,-0.47,-0.164,0.986,-0.308,-0.768,-0.688
AGATCGAGGGCACGCTGAGTTGATAGCAGAGTAG,0.796,1.71,1.86,1.57,0.933,1.63,-0.107,1.85,1.65
CCTAGTTGGTCAGGACGTCACACACCGGATATGA,0.767,0.464,0.776,0.386,0.296,0.673,1.03,0.236,0.558
ACTATTAGTTGGGACGAGGGCAACCGATAGGTTG,1.37,0.644,0.82,0.0733,0.516,1.64,0.629,0.564,1.12
ATCTATAGGTAACAAGTTCAGTGAAAGAGAGGAC,2.01,1.61,1.59,1.56,1.19,1.33,0.91,2.43,2.47
CATACTGGGCCATTCAGAGGTCATTGATCATATG,4.15,4.52,3.48,1.39,3.85,3.21,1.4,4.15,3.67
GCTAGTTGGTCAGTAAAAGGTCACACTCCGGTCG,5.07,5.14,4.48,0.827,5.23,3.58,2.19,3.76,1.59
ATCACTAGGTAAAGATAGTTCAGTGAATGCAAAT,0.839,0.649,0.795,-0.617,0.325,0.492,0.0795,0.888,0.49
TCCAGTTGGTCACGGAGGTCACACACGACGGGTA,4.6,4.87,4.79,1.11,4.8,3.84,2.09,5.75,2.65
GGAACGAGGGTAAGTTGATAGCAGAGTTTGATGG,0.494,0.154,0.437,0.818,0.178,0.12,-0.196,-0.217,0.755
AGAATGAGGTTAAGATCAGGAAAACAGAATACAT,0.79,2,1.73,0.917,2.65,2.28,0.529,1.24,0.435
ATATGTAAGTTACATCCGGGTCATTCAGGCTATG,2.56,1.71,1.21,1.07,2.15,3.43,2.33,3.56,3.16
AGAATGAGGTTAGACGTAGATCAGGGAAGAAAGT,0.932,0.987,0.859,0.209,1.17,1.55,0.554,0.639,0.591
AATACAGGGTCATCGTAGGCCAGACTACGCACAG,2.36,5.54,5.13,3.61,6.23,4.74,1.68,5.11,2.65
TAACCAAGGTGAAAGGTCGTTGATGCACGCCTTG,2.82,4.47,2.52,0.794,6.28,3.33,0.878,3.38,1.5
CCTACTGGTCCATTCAGAGGTCATTGATCATATG,4.13,3.66,2.62,1.73,3.92,2.91,2.07,4.24,4.16
TCTCGGAGAACACGAAAGGTCAGAGCTCGACATC,4.31,3.67,3.24,0.702,3.72,2.63,0.193,2.22,0.319
CGTCCAAGGTCATAGGAAGTCAGTGAAGACAGAT,3.7,5.5,5.7,3.77,5.28,3.81,2.31,4.21,2.43
ACTATTAGTTGCGACGAGGGCAACCGATAGGTTG,0.942,0.259,0.489,0.4,0.472,1.09,0.3,0.0281,0.643
AGTCAAAGTTCTCTAGGTAACGTAAGATTCAGCT,0.137,0.139,0.523,0.597,0.0862,0.903,0.459,-0.0211,0.273
ACAGACAGGTGACTGAAGGTAACTCAGCTGGACG,0.000361,0.5,0.509,-0.793,0.654,1.94,-0.751,-0.404,-0.657
TAGCCTAGGTCAGATCGGGCCAGTAAACGCTATA,1.72,2.66,3.21,-0.396,1.32,3.89,-0.219,0.5,-0.568
TCATATAGGTAAACAGGTGAAAGTACGTAAGTTA,0.897,0.775,0.637,1.58,1.31,0.952,0.331,1.48,0.523
CAAACTAGGTCACCGGAAGATCAAAGTCCGCATG,3.35,4.78,5.35,1.93,3.67,3.63,1.81,2.62,0.906
TAGCCTAGGTCATTGGGCCAGCATAGTACGCATC,2.94,3.88,4.34,1.49,3.01,2.76,0.613,2.14,0.817

Sequence,PBM binding z-score [1],PBM binding z-score [2],PBM binding z-score [3],PBM binding z-score [4],PBM binding z-score [5],PBM binding z-score [6],PBM binding z-score [7],PBM binding z-score [8],PBM binding z-score [9]
GCTGCTAGGTCGGGTTGGTCAGCTAACGGGTACG,0.957,0.215,0.167,-0.0966,0.0101,0.409,0.283,-0.0515,0.431
ATCTCTAGGTAAAGTTTAGTGAAAGATCGATAGA,0.401,0.251,0.558,0.303,0.0525,0.362,0.126,0.28,0.236
CCTCGGAGGACAGAAGGTCAGTGCTGTCCGCTTT,3.69,3.14,3.23,0.236,1.25,1.88,-0.0278,0.863,0.261
ATCGAAAGGTCGTGAGGTGATTATACAGAAAGGC,2.49,4.47,3.99,1.6,5.42,3.17,1.15,3.61,1.07
CCAACTGGGCCAAAGGTCATTGATTCCAATGCTC,4.44,5.57,4.82,1.61,5.9,3.07,0.791,4.72,2.39
CCTAGGTGGTCAAGGTCACACACGCTATAGGTAC,4.16,4.81,4.61,1.79,4.66,4.09,4.01,4.76,3.06
CCAACTGGGCCATTCAGAGGTCATTGATCATATG,3.76,4.28,2.94,1.22,3.98,3.12,1.3,3.92,3.31
CTCGAAAGGTCCTGCTCAGGTGAGTATACCAAAC,0.614,0.95,0.414,-0.0806,0.666,2.11,0.634,-0.0691,-0.488
TAGCCTAGGTCATGCGGGCCAGTATTGTGTCGGC,3.12,3.74,4.11,0.382,2.52,3.05,1.08,2.92,0.379
ATCTCTAGGTAAGACTCAGTTCAGTAAAGAACGC,0.871,0.41,0.438,0.632,0.0419,0.985,0.878,1.12,1.74
CCTAGCATGCCAGGGTCACTCAAGCATTTCGCTT,2.54,2.81,2.01,0.413,3.35,2.95,1.01,2.59,0.827
GCTTGTAGATGAAGGTTAAGAAAGACTAAGCTAA,0.181,0.18,0.177,-0.235,0.368,0.351,-0.694,-0.396,-0.443
TGTCAAAGATCAAAGGTAACGTAAGTATCCACAC,0.261,1.26,0.761,-0.668,2.36,1.54,-0.401,0.973,-0.267
ATCTCCAGGTAAAGTTCAGTGAAAGATCGATAGA,2.77,2.26,2.51,1.38,1.52,1.73,0.709,1.83,1.92
CAAACTGGGTCACAGAGGTCAAAGTCCGTGCGTA,5.5,7.14,7.26,3.26,7.99,4.4,2.19,7.58,5.91
CTCGAAAGGTCGTGCTCAGGTGATTATACCAAAC,2.98,4.97,4.05,2.27,4.89,3.89,1.39,3.58,1.25
CGAACGAGGGCATGAGTTGCTAGCAAATGCCGAT,0.64,1.05,1.42,2.17,0.709,1.11,-0.232,0.671,1.05
CTACCAAGGCGAACAAGGTCGTTGATTACTATTC,0.781,0.29,0.0992,0.854,0.744,2.38,0.72,2.59,1.38
CCGACTGGGGAATAAGGTTACCATAAGCCAGCCC,1.02,0.435,0.223,-0.297,0.812,2.03,1.18,0.185,-0.0686
TCGAGTAGGTTAGGGGGATTCAGAATGGCGTCGA,0.809,0.0898,0.376,0.668,0.485,0.871,1.01,0.8,0.42
TCATGTAGATCAATAGAGGTTAAGAAAGTGCGCT,1.44,0.871,0.576,1.27,1.28,2.31,-0.192,1.93,0.637
TTTATTAGTTGAAGGGCAACCGACGAGTCCGTTT,1.42,0.781,0.783,0.859,0.628,0.408,0.198,1.17,1.91
TAGCCTAGGTAATGGGCCAGTATACCACGCGAAC,-0.381,-0.234,-0.0696,-1.16,-0.0912,-0.354,-0.5,-0.466,-0.715
GCGACTGGGGCAAAGCAGGTTACCAGAAGGTTGG,1.32,0.622,0.806,-0.155,0.313,2.87,-0.356,0.13,-0.376
ACAGACAGGTGAGTGAAGGTACCTCAGCTGGACG,-0.44,-0.0299,0.22,-0.86,-0.0741,0.291,-0.575,-0.805,-0.908
TCTGCTAGGTCAACGATGGTGAGCTAATCTGCTA,2.8,3.82,4.93,0.81,1.99,2.68,0.17,1.15,-0.792
